This is an account of results in the supplement of paper PMC3334620.

Whole data set: some 33,000 sequences, median “E-score (-0.5 to 0.5)” near -0.036, cut for the highest 2% near 0.37. This is one part of a sample in which the highest values are shown more often than they occur.

The target of the test is T1, Yer064c (UniProt P40041).
T1 sequence: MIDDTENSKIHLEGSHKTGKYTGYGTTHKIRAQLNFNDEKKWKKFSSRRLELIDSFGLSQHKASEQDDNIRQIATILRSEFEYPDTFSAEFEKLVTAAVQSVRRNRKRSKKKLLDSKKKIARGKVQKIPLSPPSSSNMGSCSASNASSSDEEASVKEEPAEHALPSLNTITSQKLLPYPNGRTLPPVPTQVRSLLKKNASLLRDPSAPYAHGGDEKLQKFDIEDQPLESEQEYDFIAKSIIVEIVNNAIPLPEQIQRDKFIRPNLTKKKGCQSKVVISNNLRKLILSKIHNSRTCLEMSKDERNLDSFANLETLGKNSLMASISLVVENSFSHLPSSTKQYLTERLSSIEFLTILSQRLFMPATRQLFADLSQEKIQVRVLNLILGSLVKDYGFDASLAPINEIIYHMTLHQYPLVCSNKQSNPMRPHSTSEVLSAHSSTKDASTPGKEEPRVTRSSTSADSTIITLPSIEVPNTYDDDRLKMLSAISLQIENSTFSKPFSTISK
Kind of test: PBM E-score (8-mer binding enrichment) (E-score (-0.5 to 0.5)); higher = stronger / more preferred TF binding. The conditions noted are these: protein concentration: 200 nM; construct: GST-full length. Put shortly:
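Full-length yeast transcription factors or their DNA-binding domains, GST-tagged and expressed with PURExpress, were applied at about 100-200 nM to universal all-10-mer Agilent arrays. These arrays had been made double-stranded by primer extension on fresh or once-stripped slides. Detection used fluorescent anti-GST, normalisation used masliner, and E-scores for ungapped eight-base words pooled with reverse complements came from the Universal PBM Analysis Suite.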
As for AGAATCCT, the “PBM E-score” value is -0.0297.
Consider CTGAATTA, for which the “PBM E-score” value was 0.0399.
TCGCTCCA: the “PBM E-score” value came out at -0.0823.
Then AGTAGTAG, with 0.00559; and TAGACTGA, with 0.122.
For AAGAGCGG the value was -0.214; for GGGGAGAC, -0.0271.
For AAGAGTCG, the “PBM E-score” value came to 0.423.
Regarding GAATCATC, the “PBM E-score” value is 0.48.
As for GATTAACC, the “PBM E-score” value is 0.294.
On to CTTCAGGA, for which the “PBM E-score” value is 0.00919.
Turning to ATGGGCTG, the “PBM E-score” value is -0.0763.
For AGAAGCAG the value was -0.1.
For the sequence ATCAACTA, the “PBM E-score” value is 0.23.
As to CGACTCAA, the “PBM E-score” value was 0.474.
As for CGTCATTC, the “PBM E-score” value was -0.0565.
On to CATTAGAC, for which the “PBM E-score” value amounted to 0.0825.
Take AATGCCCT: the “PBM E-score” value came out at -0.232.
On to AACTCCTA, for which the “PBM E-score” value is -0.137.
For the sequence CTAAGGTA, the “PBM E-score” value was found to be 0.105.
With GGAATTCA, the “PBM E-score” value came to -0.0346.
Consider CTGCTAGA, for which the “PBM E-score” value is 0.00564.
Then AGTAGTTA, with 0.112; and AAATCAGC, with 0.227.
In the case of AGGATTCC, the “PBM E-score” value was 0.0611.
Consider CGCTACGC, for which the “PBM E-score” value turned out to be -0.323.
For the sequence AGTGAAAT, the “PBM E-score” value was 0.143.
AACTCGCC: the “PBM E-score” value stood at -0.0941.
For CACTCGAC the value was -0.0515; for GGTTTCTA, -0.133.
Turning to CTGGACAG, the “PBM E-score” value is 0.0136.
On to CATAGTCA, for which the “PBM E-score” value is 0.466.
With GAATAGTC, the “PBM E-score” value was found to be 0.38.
As to ACGATTCA, the “PBM E-score” value is 0.298.
As to AGCGACCC, the “PBM E-score” value was -0.196.
Then CAGTCCTA, with 0.183; and AAGGTAGA, with -0.209.
As for ACCTGGTG, the “PBM E-score” value was -0.0925.
AAAGAGCA: the “PBM E-score” value came out at -0.0916.
Turning to GGTGATTA, the “PBM E-score” value stood at 0.447.
For ATTCACCG, the “PBM E-score” value worked out at 0.0472.
Turning to AAGTGACG, the “PBM E-score” value was 0.0587.
In the case of ATTAATCG, the “PBM E-score” value came to 0.269.
In the case of ATAGTCAG, the “PBM E-score” value was found to be 0.454.
With AGAGTCTG, the “PBM E-score” value is 0.147.
In the case of AGAAGACC, the “PBM E-score” value is -0.209.
Regarding ACTATGAC, the “PBM E-score” value worked out at 0.372.
Regarding AGGGGGAT, the “PBM E-score” value was -0.373.
Turning to CGAGAATC, the “PBM E-score” value came to 0.117.
Take GACGAAGA: the “PBM E-score” value was 0.0944.
Consider CTGCGGAC, for which the “PBM E-score” value worked out at -0.0565.
Take GGACTACC: the “PBM E-score” value is 0.284.
In the case of CCTGAGGA, the “PBM E-score” value was 0.00765.
Then GAGAGCCA, with 0.132; and GAAGAGTC, with 0.426; and CGACTAAG, with 0.399.
For CCGGCAAG the value was -0.156; for ACTGTCCG, -0.022.
GATCACCC: the “PBM E-score” value is 0.00825.
Turning to CTCGAGTC, the “PBM E-score” value came to 0.37.
As for CTAGAGGC, the “PBM E-score” value was -0.0949.
For AGTCTCAC the value was 0.337; for ATGGAGTC, 0.398.
Regarding CGGGAGAC, the “PBM E-score” value came to 0.106.
In the case of ATGATTGC, the “PBM E-score” value was determined as 0.375.
Regarding CCAGAACC, the “PBM E-score” value is -0.1.
On to CATCATGG, for which the “PBM E-score” value came to 0.0236.
As for CCCACGTC, the “PBM E-score” value was found to be -0.157.
Regarding AAGATACG, the “PBM E-score” value came out at -0.0653.
For the sequence CATCGCAC, the “PBM E-score” value was -0.211.
Then GGCAATCA, with 0.283.
As for TAATCAGA, the “PBM E-score” value is 0.35.
Regarding CGCGTAAC, the “PBM E-score” value is -0.139.
Then AAACTGAG, with 0.144; and CCCGACTA, with 0.314.
On to CGAGAGTC, for which the “PBM E-score” value was determined as 0.421.
ATGAAAGG: the “PBM E-score” value was -0.0528.
Take CATGAATC: the “PBM E-score” value came to 0.423.
Turning to ACCACTTG, the “PBM E-score” value was -0.0296.
On to GCAACTAA, for which the “PBM E-score” value is 0.0789.
Regarding CCCGTGCC, the “PBM E-score” value is -0.103.
For the sequence AGTCATGC, the “PBM E-score” value came to 0.487.
For AACCTATA the value was 0.0106; for CCGTACGA, -0.0292.
For TGTCTTAA the value was -0.0134.
Regarding CTGTAAGC, the “PBM E-score” value was -0.0285.
TAGGCGAA: the “PBM E-score” value is -0.0147.
For AAAGACCA, the “PBM E-score” value is -0.029.
For TCAACAGA, the “PBM E-score” value turned out to be 0.211.
Then ACCCTGCC, with -0.154; and AGTCGCCC, with 0.403; and GGGACTAA, with 0.323.
AATGATTG: the “PBM E-score” value was found to be 0.358.
As for GGAGACTA, the “PBM E-score” value turned out to be 0.375.
For the sequence TCGAGTCA, the “PBM E-score” value came to 0.471.
Consider CACTACCC, for which the “PBM E-score” value was found to be 0.00286.
Consider GCTCACCC, for which the “PBM E-score” value was -0.0459.
Then AGTCATGA, with 0.485; and ACGATTGA, with 0.216; and CACTAACA, with 0.0977.
In the case of CCGCTTAC, the “PBM E-score” value worked out at 0.026.
Consider CATCACCG, for which the “PBM E-score” value is 0.156.
On to ATAAAACC, for which the “PBM E-score” value is 0.0678.
Regarding AACGGTGT, the “PBM E-score” value is -0.021.
With CCTACCCA, the “PBM E-score” value is -0.0884.
For the sequence ACGAGAGC, the “PBM E-score” value came out at -0.143.
Then AGTGACTG, with 0.403; and ATTTAGTG, with 0.127.
Turning to TACGGCGA, the “PBM E-score” value is -0.108.
CACTAATA: the “PBM E-score” value was 0.134.
Then CGCGATAC, with -0.206; and TATACTCA, with 0.317.
As for CACTCTCC, the “PBM E-score” value turned out to be -0.0733.
Then GGCAGTCA, with 0.445; and ACGACTAA, with 0.438.
